The record followed here is PubChem BioAssay (NCATS).

Where “and” joins values, the source holds several entries; their conditions need not be identical. Equal entries are not always repeated. Results filed as inconclusive are left out. Calls of active or inactive are those of the source. Unless noted, calls follow the shape of the dose curve; as a rule, active = well fitted curve in the direction sought with a large enough effect; inconclusive = small, poorly fitted or top-dose-only effect, or another doubt; inactive = no such curve, though single readings can be large; an effect the other way counts as inactive or inconclusive.

Experiment [1] concerns the target Glutathione peroxidase 1 (Homo sapiens) (UniProt P07203). The experiment can be described thus: Primary qHTS Assay for Inhibitors of Recombinant Selenoprotein Glutathione Peroxidase 1 (GPX1) (AID 1845191). Also: nearly all actives have a fitted effect of over 65% in size. Put shortly: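 10 nM GPX1 + cpd, 30 min RT; start w/ 1 mM GSH, 0.5 mM cumene hydroperoxide, 0.5 mM NADPH, 100 nM GR, 0.01% BSA; buffer 50 mM Tris-HCl pH 7.5, 2 mM EDTA, 150 mM NaCl; Fl 340/450, 0 & 15 min.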

Experiment [2] addresses Phospholipid hydroperoxide glutathione peroxidase GPX4 (Homo sapiens) (UniProt P36969). Briefly: Primary qHTS Assay for Inhibitors of Recombinant Selenoprotein Glutathione Peroxidase 4 (GPX4) (AID 1845192). Also: nearly all actives have a fitted effect of over 65% in size. An outline of the steps: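 NADPH consumption, followed by fluorescence at 340/450 nm between 0 and 15 min, reports GPX4 activity via coupled glutathione reductase (100 nM). Enzyme 200 nM was pre-exposed to compound 30 min; 0.5 mM cumene hydroperoxide and 1 mM GSH served as substrates.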
(In general: In qHTS, concentration-response curves come from the screen itself.)

Experiment [3] in a line: qHTS drug screen for cell cycle checkpoint inhibitors in PARPi-resistant BRCA-mutant ovarian cancer cell lines. (AID 1963452; calls by dose curve). The conditions noted are these: PEO1/OlaR viability, CellTiter-Glo luminescence, 96 h, stronger effect = lower value. An outline of the steps: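 PEO1, PEO4 and PEO1/OlaR ovarian cancer cells, 600 per well, exposed 96 h at 37C to a dilution series. Viability read by CellTiter-Glo luminescence, normalized to DMSO and empty wells; activity summarized as Z-AUC.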

The nature of experiment [4]: Cell Viability - SK-N-SH (AID 435; calls by dose curve;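 also: potency is read from the fitted curve at half-maximal effect; compound exposure lasted 40 h at 37 °C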). The conditions noted are these: SK-N-SH neuroblastoma cell viability qHTS. An outline of the steps:
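Human neuroblastoma line, 40 h exposure at 37 °C, ATP quantified via luciferase luminescence; DMSO and 100 uM tamoxifen define 0 and 100% inhibition for AC50 fitting.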

The nature of experiment [5]: Cell Viability - N2a (AID 540).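 Also: plate controls were DMSO alone for no effect and tamoxifen control for full effect; nearly all actives have a fitted effect of over 45% in size.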 As to conditions: N2a mouse neuroblastoma cell viability; activity change, negative = cytotoxicity: at 92.2 µM (top of the series). An outline of the steps:
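Mouse neuroblastoma N2a cells, 1500/well, exposed to compounds 40 h at 37 °C in complete medium. Viability measured as cellular ATP by CellTiter-Glo luminescence; AC50 from Hill fits of concentration-response.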

Experiment [6] in a line: Cell Viability - NIH 3T3 (AID 541).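 Also: plate controls were DMSO alone for no effect and tamoxifen positive control for full effect; nearly all actives have a fitted effect of over 25% in size.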 As to conditions: NIH 3T3 cell viability, qHTS; activity change, negative = cytotoxicity: at 92.2 µM (top of the series). Put shortly: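 Mouse NIH 3T3 fibroblasts, 1000 cells/well, rested 5 hr at 37 °C, then exposed to compound for 40 hr at 37 °C in complete medium. Viability read as intracellular ATP by CellTiter-Glo luminescence; AC50 from Hill-equation fits of concentration-response data.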

The nature of experiment [7]: Cell Viability - HUV-EC-C (AID 542). Also: % is scaled to controls: 0 for no effect and ±100 for the full control effect; nearly all actives have a fitted effect of over 35% in size. An outline of the steps:
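HUV-EC-C human vascular endothelial cells, 1000/well, exposed to compound for 40 hr at 37 °C in complete medium. Intracellular ATP was read by CellTiter-Glo luminescence. AC50 came from Hill-equation fits of concentration-response data.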

Experiment [8] can be described thus: Cell Viability - SH-SY5Y (AID 544).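 Also: 0% = DMSO alone and -100% = 100 µM tamoxifen; nearly all actives have a fitted effect of over 55% in size.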 An outline of the steps:
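SH-SY5Y human neuroblastoma cells (1500/well) incubated 5 h, then compound-treated 40 h at 37 °C in complete medium. Viability read as intracellular ATP by CellTiter-Glo luminescence after 20 min; AC50 from Hill-equation fits of qHTS concentration-response.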

Experiment [9] can be described thus: Cell Viability - Renal Proximal Tubule (AID 545).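 Also: 0% = DMSO only and -100% = 100 µM tamoxifen; nearly all actives have a fitted effect of over 40% in size.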 As to conditions: renal proximal tubule cells viability, primary cells of rat origin; at 91.7 µM (top of the series). An outline of the steps:
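In this qHTS format, normal rat kidney-derived proximal tubule cells in complete culture medium receive compound titrations, then sit 40 hours at 37 °C before luciferase-based ATP quantitation; potency is reported as AC50 from concentration-response curves.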

Experiment [10] can be described thus: Cell Viability - Mesenchymal (AID 546).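 Also: cells exposed to compound for 40 hours before reading; 0% = DMSO only and -100% = 100 µM tamoxifen.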 The conditions noted are these: mesenchymal cells viability, qHTS; activity change, negative = cytotoxicity: at 91.7 µM (top of the series). An outline of the steps:
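AC50 values reflect the drop in intracellular ATP in a human kidney mesenchymal line derived from normal glomeruli. Treatment lasts 40 hr at 37 °C in complete medium, and the signal comes from CellTiter-Glo luminescence.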

Experiment [11] can be described thus: qHTS Assay for Identification of Small Molecule Inducers of Hypoxia Response (AID 2120; active = well fitted curve in the direction sought with a large enough effect in the signal ratio, with a control signal flat, not every such curve was filed as active; the % refers to the signal ratio; also: 0% is about no effect). An outline of the steps:
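HRE-bla ME-180 cells in Opti-MEM with 0.5% dialyzed FBS, pre-plated 4-5 h, then compound titration for 17 h at 37 degrees Celsius. CCF4 loaded 2.5 h at room temperature; 460/530 nm ratio gave %Activity and AC50 for induction.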

The nature of experiment [12]: qHTS assay for small molecule agonists of retinoid X receptor alpha signaling (AID 588544; calls by dose curve). The conditions noted are these: HEK293T RXRa-UAS-bla, beta-lactamase reporter, 18 h; 530 nm emission.
For experiment [13], the target named is Retinoic acid receptor RXR-alpha (Homo sapiens) (UniProt P19793). The description is as above.
The nature of experiment [14]: qHTS assay for small molecule antagonists of retinoid X receptor alpha signaling (AID 588546; active = well fitted inhibition curve with a large enough effect in the signal ratio, with a control signal flat, not every such curve was filed as active; the % refers to the signal ratio;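 also: cells stimulated with 9-cis-retinoic acid as agonist; % is scaled to controls: 0 for no effect and ±100 for the full control effect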). As to conditions: HEK293T RXRa-UAS-bla, beta-lactamase ratio, antagonist mode; measured here: W530 green channel, cytotoxicity proxy. Put shortly: (§1)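 Beta-lactamase reporter inhibition, read as CCF4 fluorescence ratio (ex 405, em 460/530 nm) after 2 h at RT. HEK293T UAS-bla cells, 2500/well, were stimulated with 9-cis-RA at 500 or 100 nM final alongside test compound for 18 h at 37 C.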

For experiment [15], the target named is Retinoic acid receptor RXR-alpha (Homo sapiens) (UniProt P19793). The description is as above. As to conditions: HEK293T RXRa-UAS-bla, beta-lactamase ratio, antagonist mode. An outline of the steps:
as §1

In experiment [16] the target is Peroxisome proliferator-activated receptor alpha (Homo sapiens) (UniProt Q07869). Briefly: qHTS assay for small molecule agonists of the peroxisome proliferator-activated receptor alpha (PPARalpha) signaling pathway (AID 651778). Also: % of control where 0% means no effect. The conditions noted are these: PathHunter PPARalpha complementation, chemiluminescence, 6 h; max response: stronger effect = higher value. An outline of the steps:
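Chemiluminescence from complemented enzyme reported PPARalpha activation in cells after 6 hr of compound treatment at 37 C. The detection reagent was incubated for 60 min at room temperature, and compounds were scored as agonists.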

Experiment [17] can be described thus: qHTS assay for small molecule agonists of the antioxidant response element (ARE) signaling pathway measured by Nrf2-dependant transcriptional activity (AID 720636; active = well fitted curve in the direction sought with a large enough effect in the repeat runs; an effect the other way counts as inactive or inconclusive; also: % of control where 0% means no effect). Put shortly:
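Quantitative HTS format in HepG2 cells stably expressing an ARE-luciferase reporter; 16 hr compound treatment at 37 C, luciferase signal detected with ONE-Glo.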

Experiment [18] can be described thus: qHTS assay for small molecule agonists of the antioxidant response element (ARE) signaling pathway measured by Nrf2-dependant transcriptional activity - cell viability counter screen (AID 720653; active = well fitted curve in the direction sought with a large enough effect in the repeat runs; an effect the other way counts as inactive or inconclusive; also: % is scaled to controls: 0 for no effect and ±100 for the full control effect). The conditions noted are these: ARE-bla HepG2 viability, CellTiter-Glo ATP luminescence, 16 h; max response: stronger effect = lower value. An outline of the steps:
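Cytotoxicity counter screen: intracellular ATP quantified by CellTiter-Glo luminescence in the same ARE-bla HepG2 plates, after 16 h compound exposure and a 2 h beta-lactamase substrate step.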

The nature of experiment [19]: qHTS assay for cell viability of HEK293 cells (AID 743288). Also: % is scaled to controls: 0 for no effect and ±100 for the full control effect; nearly all actives have a fitted effect of over 50% in size. The conditions noted are these: ATP luminescence (CellTiter-Glo), 18 h; max response: stronger effect = lower value. An outline of the steps:
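Luminescent ATP quantitation served as the viability read-out. Cells (parental HEK293, 2,000/well) received compounds after at least 5 h at 37 C and were exposed for 18 h before a 30 min room-temperature reagent step.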

Experiment [20] is described as follows: qHTS assay for cell viability of the p53RE-bla HCT-116 cell line (AID 743292). Also: % is scaled to controls: 0 for no effect and ±100 for the full control effect; nearly all actives have a fitted effect of over 55% in size. An outline of the steps:
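Viability of compound-treated p53RE-bla HCT-116 cells is taken from ATP-dependent luciferase luminescence. Treatment lasts 16 h at 37 C after a 5 h settling period; detection follows 30 min at room temperature.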

[21] abbreviates: measured here: PEO1 parental Z-AUC.

Retinoic acid receptor RXR-alpha (Homo sapiens), sequence (P19793 whole entry, looked up): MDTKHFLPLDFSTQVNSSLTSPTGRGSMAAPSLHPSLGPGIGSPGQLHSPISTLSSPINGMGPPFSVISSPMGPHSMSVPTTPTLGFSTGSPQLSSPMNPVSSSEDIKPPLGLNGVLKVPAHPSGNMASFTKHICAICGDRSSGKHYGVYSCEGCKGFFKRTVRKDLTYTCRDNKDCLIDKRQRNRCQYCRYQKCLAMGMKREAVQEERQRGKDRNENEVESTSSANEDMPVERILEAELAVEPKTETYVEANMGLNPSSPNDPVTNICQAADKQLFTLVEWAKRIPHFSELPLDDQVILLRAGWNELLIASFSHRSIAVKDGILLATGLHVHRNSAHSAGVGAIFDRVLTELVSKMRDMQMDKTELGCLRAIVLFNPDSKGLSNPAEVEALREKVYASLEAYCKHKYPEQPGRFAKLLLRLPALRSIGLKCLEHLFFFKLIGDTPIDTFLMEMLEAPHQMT
Glutathione peroxidase 1 (Homo sapiens), sequence (P07203 whole entry, looked up): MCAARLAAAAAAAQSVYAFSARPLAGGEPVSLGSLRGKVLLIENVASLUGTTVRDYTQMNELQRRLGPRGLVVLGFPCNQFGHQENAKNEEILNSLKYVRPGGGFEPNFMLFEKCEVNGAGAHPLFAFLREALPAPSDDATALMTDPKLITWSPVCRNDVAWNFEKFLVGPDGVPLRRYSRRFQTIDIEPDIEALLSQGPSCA
Phospholipid hydroperoxide glutathione peroxidase GPX4 (Homo sapiens), sequence (P36969 whole entry, looked up): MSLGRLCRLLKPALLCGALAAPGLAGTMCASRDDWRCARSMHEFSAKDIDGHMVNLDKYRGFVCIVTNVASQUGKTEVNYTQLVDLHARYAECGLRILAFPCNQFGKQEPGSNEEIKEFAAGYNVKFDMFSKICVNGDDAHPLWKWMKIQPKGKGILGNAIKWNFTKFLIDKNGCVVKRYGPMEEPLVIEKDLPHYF
Peroxisome proliferator-activated receptor alpha (Homo sapiens), sequence (Q07869 whole entry, looked up): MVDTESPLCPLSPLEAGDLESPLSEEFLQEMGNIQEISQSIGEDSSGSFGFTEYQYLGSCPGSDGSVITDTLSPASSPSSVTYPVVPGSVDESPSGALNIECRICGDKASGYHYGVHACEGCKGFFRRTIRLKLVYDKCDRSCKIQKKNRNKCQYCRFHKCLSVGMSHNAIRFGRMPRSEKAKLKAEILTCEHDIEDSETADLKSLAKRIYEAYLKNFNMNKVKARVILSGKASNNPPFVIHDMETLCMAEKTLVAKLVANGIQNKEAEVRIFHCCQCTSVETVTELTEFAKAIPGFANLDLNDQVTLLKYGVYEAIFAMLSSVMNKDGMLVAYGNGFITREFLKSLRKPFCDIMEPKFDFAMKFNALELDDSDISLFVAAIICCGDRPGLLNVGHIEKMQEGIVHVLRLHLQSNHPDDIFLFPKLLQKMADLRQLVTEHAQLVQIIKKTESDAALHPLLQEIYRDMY

With `COc1ccc(CNc2nc(N3CCC[C@H]3CO)ncc2C(=O)NCc2ncccn2)cc1Cl`, the Potency result in experiment [1] and in experiment [2] was “inactive” each time.

With `CC[C@H]1OC(=O)C[C@@H](OC(C)=O)[C@H](C)[C@@H](O[C@@H]2O[C@H](C)[C@@H](O[C@H]3C[C@@](C)(O)[C@@H](OC(=O)CC(C)C)[C@H](C)O3)[C@H](N(C)C)[C@H]2O)[C@@H](CC=O)C[C@@H](C)C(=O)/C=C/C(C)=C/[C@@H]1CO[C@@H]1O[C@H](C)[C@@H](O)[C@@H](OC)[C@H]1OC`, the Potency result in experiment [1] and in experiment [2] was “inactive” each time.

Turning to `CONC(=O)c1ccccc1Nc1cc(Nc2cc(C)nn2C(C)C)ncc1Cl`, the Potency entry in experiment [1] and in [2] was “inactive” in each case. Moreover, the figures for the Z-AUC in [3], in [3] (setting [21]) and in experiment [3] (measured here: PEO4 Z-AUC) were 0.959 (inactive), 0.188 and 0.196, respectively.

Regarding `OCC1OC(c2ccc(Cl)c(Cc3ccc(OC4CCOC4)cc3)c2)C(O)C(O)C1O` (stereo unspecified), the Potency entry in [1] and in experiment [2] was “inactive” each time.

Take `CN(CCCCCCN(C)C(=O)Oc1ccc[n+](C)c1)C(=O)Oc1ccc[n+](C)c1`: the Potency entry in experiment [1] and in experiment [2] was “inactive” each time.

`CCC(C)CC(C)CCCCCCCCC(=O)N[C@H]1C[C@@H](O)[C@@H](NCCN)NC(=O)[C@@H]2[C@@H](O)CCN2C(=O)[C@H]([C@H](O)CCN)NC(=O)[C@H]([C@@H](O)[C@H](O)c2ccc(O)cc2)NC(=O)[C@@H]2C[C@@H](O)CN2C(=O)[C@H]([C@@H](C)O)NC1=O` (stereo partly specified): the Potency result in experiment [1] and in [2] was “inactive” in each case.

Regarding `O=C(/C=C/c1ccc(Cl)cc1)N1CCC2(CC1)CN(Cc1ccc(Cl)c(Cl)c1)C(=O)O2`, the Potency result in [1] and in [2] was “inactive” in each case. Moreover, the Z-AUC was 1.05 (inactive) in experiment [3], -0.18 in [3] (setting [21]) and 0.00813 in experiment [3] (measured here: PEO4 Z-AUC).

On to `OCc1cc(C(O)CNCCCCCCOCCOCc2c(Cl)cccc2Cl)ccc1O` (stereo unspecified), for which the Potency entry in experiment [1] and in experiment [2] was “inactive” in each case.

With `O=C(O)c1ccccc1C(c1ccc(O)cc1)c1ccc(O)cc1`, in experiment [4], the Potency was > 92 µM (inactive). Further, the values for the activity change, negative = cytotoxicity in experiment [5], in experiment [9] and in experiment [10] were 6.19% (inactive), 1.41% (inactive) and 8.62% (inactive), respectively. Besides, the Potency entry in experiment [6], in [8], in experiment [17], in experiment [20], in [1] and in [2] was “inactive” throughout. For the same compound, the result in experiment [7], in experiment [11] and in experiment [13] was inactive. Moreover, the max response in experiment [12] was -8.41% and -22.6%; in experiment [14] it was -15.7% and -6.86%; in [15] it was 6.9% (inactive) and 9.98% (inactive); in experiment [16] it was 0.608% (inactive) and -3.85% (inactive); in experiment [18], -7.19% (inactive) and 7.52% (inactive); in experiment [19], -11.1% (inactive) and 2.2% (inactive).
